# Experimental data as given in ChEMBL document CHEMBL2218924, “A broad activity screen in support of a chemogenomic map for kinase signalling research and drug discovery” (Biochem J, 2013).
# Molecular target: T1, Cyclin-dependent kinase 2/cyclin E (Homo sapiens) (UniProt P24864+P24941+O96020)
# Conditions: at 1 µM
row,SMILES,residual activity [%]
1,COc1cc2ncnc(Nc3ccc(NC(=O)c4ccccc4)cc3)c2cc1OC,104
2,O=C1NC(=O)/C(=C\c2ccc3nccnc3c2)S1,94
3,O=C(Nc1cccc(Nc2nccc(Nc3cccc(C(F)(F)F)c3)n2)c1)C1CC1,94
4,CCN(CC)CCCCN1c2ccccc2Oc2ccc(Cl)cc21,116
5,Cc1cncc2cccc(S(=O)(=O)N3CCCN(C(=O)CN)C[C@H]3C)c12,97
6,N#C/C(=C(\N)Sc1ccc(N)cc1)c1ccccc1C(F)(F)F,97
7,O=C1Nc2cc(Br)ccc2/C1=C1/Nc2ccccc2/C1=N\O,3
8,Nc1ccc2ncnc(NCCc3ccc(Oc4ccccc4)cc3)c2c1,98
9,O=C(Nc1cccc(Nc2cc(Nc3cccc(C(F)(F)F)c3)ncn2)c1)C1CC1,99
10,COc1ccc(OC)c2c(=S)c3ccccc3[nH]c12,85
11,O=c1c2ccccc2[nH]c(=S)n1CCN1CCC(=C(c2ccc(F)cc2)c2ccc(F)cc2)CC1,99
12,COc1cc2ncnc(Nc3ccc(O)c(Br)c3)c2cc1OC,102
13,Cc1cc2ncc(-c3ccccc3)nc2cc1C,100
14,COc1ccc(C(=O)Nc2sc3c(c2C(N)=O)CCCC3)cc1OC,106
15,CO[C@H]1C[C@@H]2CC[C@@H](C)[C@@](O)(O2)C(=O)C(=O)N2CCCC[C@H]2C(=O)O[C@H]([C@H](C)C[C@@H]2CC[C@@H](O)[C@H](OC)C2)CC(=O)[C@H](C)/C=C(\C)[C@@H](O)[C@@H](OC)C(=O)[C@H](C)C[C@H](C)/C=C/C=C/C=C/1C,105
16,CNc1cc2c(Nc3cccc(Br)c3)ncnc2cn1,105
17,N#CCCc1ccc2c(c1)-c1[nH]c3ccc([N+](=O)[O-])cc3c1CC(=O)N2,1
18,O=C(O)c1ccc2c3c1cccc3c(=O)n1c3ccccc3nc21,99
19,CCN(CC)C(=O)c1ccc(Nc2nc(OCC3CCCCC3)c3nc[nH]c3n2)cc1,52
20,CC(C)n1cnc2/c(=N/c3cccc(Cl)c3)nc(NCCO)[nH]c21,25
21,CC(=O)O/N=C1\C(=C2\C(=O)Nc3cc(Br)ccc32)Nc2ccccc21,42
22,CC(C)n1cnc2c(NCc3ccccc3)nc(NCCCO)nc21,39
23,CC(=O)c1ccc(N2CCOCC2)cc1O,104
24,Cc1ccc(NC2=CC(=O)c3sc(C)nc3C2=O)cc1,97

# Molecular target: T1, Cyclin-dependent kinase 2/cyclin E (Homo sapiens)
# Conditions: at 10 µM
row,SMILES,residual activity [%]
1,c1ccc(-c2n[nH]c3c2oc2ccccc23)cc1,60
2,COc1cc2ncnc(Nc3ccc(NC(=O)c4ccccc4)cc3)c2cc1OC,104
3,O=C1NC(=O)/C(=C\c2ccc3nccnc3c2)S1,98
4,O=C(Nc1cccc(Nc2nccc(Nc3cccc(C(F)(F)F)c3)n2)c1)C1CC1,97
5,CCN(CC)CCCCN1c2ccccc2Oc2ccc(Cl)cc21,106
6,Cc1cncc2cccc(S(=O)(=O)N3CCCN(C(=O)CN)C[C@H]3C)c12,93
7,N#C/C(=C(\N)Sc1ccc(N)cc1)c1ccccc1C(F)(F)F,102
8,O=C1Nc2cc(Br)ccc2/C1=C1/Nc2ccccc2/C1=N\O,7
9,CC#CC(=O)Nc1cc2c(Nc3ccc(F)c(Cl)c3)ncnc2cn1,94
10,Nc1ccc2ncnc(NCCc3ccc(Oc4ccccc4)cc3)c2c1,90
11,O=C(Nc1cccc(Nc2cc(Nc3cccc(C(F)(F)F)c3)ncn2)c1)C1CC1,76
12,COc1ccc(OC)c2c(=S)c3ccccc3[nH]c12,74
13,O=c1c2ccccc2[nH]c(=S)n1CCN1CCC(=C(c2ccc(F)cc2)c2ccc(F)cc2)CC1,88
14,CN(C)CCCn1cc(C2=C(c3c[nH]c4ccccc34)C(=O)NC2=O)c2ccccc21,35
15,COc1cc2ncnc(Nc3ccc(O)c(Br)c3)c2cc1OC,88
16,Cc1cc2ncc(-c3ccccc3)nc2cc1C,104
17,COc1ccc(C(=O)Nc2sc3c(c2C(N)=O)CCCC3)cc1OC,97
18,CO[C@H]1C[C@@H]2CC[C@@H](C)[C@@](O)(O2)C(=O)C(=O)N2CCCC[C@H]2C(=O)O[C@H]([C@H](C)C[C@@H]2CC[C@@H](O)[C@H](OC)C2)CC(=O)[C@H](C)/C=C(\C)[C@@H](O)[C@@H](OC)C(=O)[C@H](C)C[C@H](C)/C=C/C=C/C=C/1C,96
19,CNc1cc2c(Nc3cccc(Br)c3)ncnc2cn1,107
20,N#CCCc1ccc2c(c1)-c1[nH]c3ccc([N+](=O)[O-])cc3c1CC(=O)N2,-2
21,c1ccc(-c2n[nH]cc2-c2ccnc3ccccc23)nc1,94
22,O=C(O)c1ccc2c3c1cccc3c(=O)n1c3ccccc3nc21,81
23,CCN(CC)C(=O)c1ccc(Nc2nc(OCC3CCCCC3)c3nc[nH]c3n2)cc1,7
24,CC(C)n1cnc2/c(=N/c3cccc(Cl)c3)nc(NCCO)[nH]c21,2
25,CC(=O)O/N=C1\C(=C2\C(=O)Nc3cc(Br)ccc32)Nc2ccccc21,9
26,CC(C)n1cnc2c(NCc3ccccc3)nc(NCCCO)nc21,8
27,CC(=O)c1ccc(N2CCOCC2)cc1O,100
28,Cc1ccc(NC2=CC(=O)c3sc(C)nc3C2=O)cc1,91
29,Cc1cccc(-c2[nH]c(C(C)(C)C)nc2-c2ccc3c(c2)OCO3)n1,98
